{"source": "ChEMBL document CHEMBL4513216", "about": "“Probing the Open Global Health Chemical Diversity Library for Multistage-Active Starting Points for Next-Generation Antimalarials” (ACS Infect Dis, 2020)", "note": "About 2,700 (4%) of roughly 68,000 compounds showed an effect of 50% or more. The list comes from a sample in which strong results are over-represented; it also holds similar structures and randomly drawn compounds.", "data": [{"system": "Plasmodium berghei", "test": "Screen against P. berghei liver stage (PbLuc), transformed with Luciferase, at 2uM", "format": "functional, HepG2", "conditions": "tested at 2 uM", "units": {"INHIBITION": "%"}, "values": [{"smiles": "CC(=O)Nn1ccc2c(nnc3c(-c4ccc(F)cc4)cnn32)c1=O", "INHIBITION": -27.89}, {"smiles": "COc1ccc(CCCN(C)C(=O)c2cc(Cl)c[nH]2)cc1OC", "INHIBITION": 32.31}, {"smiles": "O=C([C@H]1CCCN1)N1CC2(CCNCC2)c2cc(Cl)ccc21", "INHIBITION": 0.57}, {"smiles": "Cn1cc(C2CCCN2Cc2csc(C(C)(C)C)n2)cn1", "note": "(stereo not drawn)", "INHIBITION": -10.66}, {"smiles": "Cc1ccnn1CCC(=O)N1CCC(c2cnccn2)CC1", "INHIBITION": 55.74}, {"smiles": "NC(=O)CCC1CCCN(c2ccnc3cc(F)ccc23)C1", "note": "(stereo not drawn)", "INHIBITION": 1.01}, {"smiles": "CCc1cc(CNC(=O)N(C2CC2)C(C)c2ccco2)[nH]n1", "note": "(stereo not drawn)", "INHIBITION": 61.42}, {"smiles": "COCC(=O)N1CCCN(Cc2c(C)nc3ccc(Cl)cn23)CC1", "INHIBITION": 12.43}, {"smiles": "O=C(NC1CC1)[C@@H]1CCO[C@@H]2CCN(CCc3ccccc3)C[C@@H]21", "INHIBITION": 8.88}, {"smiles": "O=C([C@@H]1CCCN1c1nccc(Nc2ccccc2)n1)N1CCCCC1", "INHIBITION": -16.43}, {"smiles": "CC(C)c1nc(CN2CCCC2Cn2cncn2)no1", "note": "(stereo not drawn)", "INHIBITION": -13.92}, {"smiles": "CN(C[C@H]1CN2CC[C@H]1C[C@@H]2CNC(=O)c1ccco1)c1ccccc1", "INHIBITION": 65.7}, {"smiles": "CN(C)S(=O)(=O)N1CCO[C@H]2[C@H](Oc3cccnc3)CC[C@@H]21", "INHIBITION": -16.75}, {"smiles": "NCCC(=O)N1CCC2(CC1)CN(C(=O)Cc1ccc(Cl)cc1)CCO2", "INHIBITION": 10.62}, {"smiles": "Cc1ccc(N(CC(=O)N2CCCCC2)C(=O)C2COCCO2)cc1", "note": "(stereo not drawn)", "INHIBITION": 72.49}, {"smiles": "COc1ccc(CNC(Cc2ccsc2)c2ncccc2C)cc1OC", "note": "(stereo not drawn)", "INHIBITION": -31.69}, {"smiles": "Cc1cnn(CC2CCCCN2C(=O)c2ccc3[nH]nnc3c2)c1", "note": "(stereo not drawn)", "INHIBITION": 39.32}, {"smiles": "c1ccc(NC[C@@H]2CCC[C@@H]3CN(Cc4nccs4)C[C@@H]32)nc1", "INHIBITION": 38.11}, {"smiles": "CC(C)C1=NOC(c2nc(Cc3ccccc3)no2)C1", "note": "(stereo not drawn)", "INHIBITION": 50.46}, {"smiles": "COc1ncc(-c2nccn2CCN(C)C)cn1", "INHIBITION": -37.29}, {"smiles": "CCN1C[C@H]2[C@@H](C1)N(c1ncc(F)cn1)CC[C@H]2OC", "INHIBITION": 12.29}, {"smiles": "CCc1cc(NCCCN(C)C2CCCC2)ncn1", "INHIBITION": 36.22}, {"smiles": "CN(C)c1cc(C(=O)N2CCCCC2Cn2cccn2)ccn1", "note": "(stereo not drawn)", "INHIBITION": -7.15}, {"smiles": "COC(=O)NCC(=O)N1CCC(Oc2cccc(C)c2)CC1", "INHIBITION": -31.79}, {"smiles": "Cc1nccnc1N1C[C@H]2CN(C3CCOCC3)C[C@@]2(C(=O)O)C1", "INHIBITION": 8.93}, {"smiles": "FC(F)(F)Oc1ccc(-c2c[nH]c([C@@H]3COCCN3)n2)cc1", "INHIBITION": 12.28}, {"smiles": "CC(C)c1noc(CN2CCOCC2C)n1", "note": "(stereo not drawn)", "INHIBITION": 27.86}, {"smiles": "O=C1CC2(CCCNC2)C(=O)N1Cc1ccc(Cl)cc1", "note": "(stereo not drawn)", "INHIBITION": -59.66}]}]}
